Results: PubChem BioAssay (NCI)
“And” between values parts separate entries of the source, which are not always exact repeats. Equal entries are not always repeated. Compounds without any hit were thinned out: in the full panel of roughly 83,000, 20% have a hit.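 Cell lines were cultured in 96-well plates, exposed to a single compound concentration, and assessed for percent growth 48 hours later.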 The source made the active and inactive calls. Rule for the calls: active = growth percent below 10; inactive = the rest.

How the values were obtained:
Test in all cases: NCI-60 one-dose screen, 48 h (100 = growth as untreated, 0 = no growth, -100 = all killed)
SK-MEL-2 melanoma = conditions: 10 µM
EKVX NSCLC = conditions: 10 µM
SN12C renal = conditions: 10 µM
UO-31 renal = conditions: 10 µM
ACHN renal = conditions: 10 µM
CAKI-1 renal = conditions: 10 µM
A498 renal = conditions: 10 µM
HL-60(TB) leukemia = conditions: 10 µM
MOLT-4 leukemia = conditions: 10 µM
RPMI-8226 leukemia = conditions: 10 µM
OVCAR-8 ovarian = conditions: 10 µM
OVCAR-5 ovarian = conditions: 10 µM
OVCAR-4 ovarian = conditions: 10 µM
SK-OV-3 ovarian = conditions: 10 µM
OVCAR-3 ovarian = conditions: 10 µM
HS 578T breast = conditions: 10 µM
CCRF-CEM leukemia = conditions: 10 µM
IGROV1 ovarian = conditions: 10 µM
SR leukemia = conditions: 10 µM
TK-10 renal = conditions: 10 µM unless noted

Measured: growth

O=[N+]([O-])c1ccc(N2CCOCC2)c2c1no[n+]2[O-]
inactive: EKVX NSCLC 46.5% | SN12C renal 16.8% | ACHN renal 13.6% | CAKI-1 renal 26.1% | OVCAR-8 ovarian 28.1% | OVCAR-5 ovarian 43.8%
active: SK-MEL-2 melanoma -4.77% | UO-31 renal 8.16% | A498 renal -14.1% | HL-60(TB) leukemia -16.7% | MOLT-4 leukemia 3.12% | RPMI-8226 leukemia -7.12% | OVCAR-4 ovarian -6.35% | SK-OV-3 ovarian 7.59% | OVCAR-3 ovarian -34.3% | HS 578T breast 1.69%

[Cl][Hg][c]1ccc(Cl)s1
active: EKVX NSCLC -18.7% | UO-31 renal -64.3% | ACHN renal -80.9% | CAKI-1 renal -53% | HL-60(TB) leukemia -17.2% | CCRF-CEM leukemia -11% | MOLT-4 leukemia -11.5% | OVCAR-3 ovarian -78.7%
inactive: SK-MEL-2 melanoma 64.3% | SN12C renal 34.1% | A498 renal 104% | RPMI-8226 leukemia 18.5% | OVCAR-8 ovarian 60% | OVCAR-5 ovarian 28.2% | OVCAR-4 ovarian 11.2% | SK-OV-3 ovarian 98.2% | IGROV1 ovarian 26.2% | HS 578T breast 59.1%

COC(=O)C1C(O)C(C)C(O)C(C)/C=C\C=C(C)C(=O)Nc2c(C)c(OC(C)=O)c3c(c2O)C(=O)C(C)=C2OCOC(=C23)C(C)=CC(C)(O)C(O)C(C)C1O (configuration not stated)
inactive: SK-MEL-2 melanoma 96.2% | EKVX NSCLC 110% | SN12C renal 94.9% | UO-31 renal 103% | ACHN renal 85.7% | CAKI-1 renal 95.5% | A498 renal 102% | HL-60(TB) leukemia 72.3% | MOLT-4 leukemia 51.9% | SR leukemia 49.3% | RPMI-8226 leukemia 95.3% | OVCAR-5 ovarian 77% | OVCAR-4 ovarian 79.4% | SK-OV-3 ovarian 108% | IGROV1 ovarian 58.7% | OVCAR-3 ovarian 105% | HS 578T breast 81.7%

C[C@]12CC[C@H]3[C@@H](CCC4=CC(=O)CC[C@@H]43)[C@@H]1CC[C@@H]2OC(=O)N(CCCl)N=O
inactive: SK-MEL-2 melanoma 27.4% | EKVX NSCLC 119% | SN12C renal 23.2% | UO-31 renal 40.8% | ACHN renal 13% | CAKI-1 renal 27.4% | A498 renal 58% | CCRF-CEM leukemia 11% | MOLT-4 leukemia 12.8% | OVCAR-8 ovarian 54.3% | OVCAR-5 ovarian 108% | OVCAR-4 ovarian 84.8% | SK-OV-3 ovarian 46.7% | HS 578T breast 69.7%
active: HL-60(TB) leukemia -22.6% | RPMI-8226 leukemia 5.42% | IGROV1 ovarian -2.36%

Cc1cc([N+](=O)[O-])c2ccccc2[n+]1[O-]
41% (inactive) and -30.6% (active): HL-60(TB) leukemia
inactive: EKVX NSCLC 89.4% | OVCAR-5 ovarian 20.9% and 13.3% | OVCAR-4 ovarian 84.1% and 58.4%
46.8% (inactive) and 5.5% (active): IGROV1 ovarian
active: SK-MEL-2 melanoma -57.5% and -79.5% | SN12C renal -5.98% and -21.1% | UO-31 renal -26.7% and -48.8% | ACHN renal -35.6% and -73.4% | CAKI-1 renal 8.17% and -82.2% | A498 renal -59.8% and -80.3% | MOLT-4 leukemia -24.5% | SR leukemia -10.2% and -21.8% | RPMI-8226 leukemia -23.6% and -42.3% | OVCAR-8 ovarian 9.55% and -40.6% | HS 578T breast 8.5% and -14.4%
17% (inactive) and -2.8% (active): CCRF-CEM leukemia
7.72% (active) and 21.4% (inactive): SK-OV-3 ovarian

O=C(CBr)Nc1ccccc1
inactive: SK-MEL-2 melanoma 97% | EKVX NSCLC 111% | SN12C renal 91% | UO-31 renal 84.9% | ACHN renal 104% | CAKI-1 renal 106% | A498 renal 108% | HL-60(TB) leukemia 96.1% | MOLT-4 leukemia 42.6% | RPMI-8226 leukemia 100% | OVCAR-8 ovarian 98% | OVCAR-5 ovarian 128% | OVCAR-4 ovarian 92.5% | SK-OV-3 ovarian 113% | IGROV1 ovarian 106% | HS 578T breast 99.9%

CC(Cc1ccc2c(c1)OCO2)NN (configuration not stated)
inactive: SK-MEL-2 melanoma 101% | EKVX NSCLC 84.2% | SN12C renal 102% | UO-31 renal 96.7% | TK-10 renal 93% | ACHN renal 98.7% | A498 renal 77.2% | HL-60(TB) leukemia 81.8% | CCRF-CEM leukemia 84.1% | MOLT-4 leukemia 78.4% | RPMI-8226 leukemia 91.8% | OVCAR-8 ovarian 97.7% | OVCAR-5 ovarian 100% | OVCAR-4 ovarian 106% | SK-OV-3 ovarian 84.8% | IGROV1 ovarian 100% | OVCAR-3 ovarian 112% | HS 578T breast 93.3%

C[C@@H]1C[C@@H]([C@H](O)CC2CC(=O)NC(=O)C2)C(=O)[C@@H](C)C1
active: SK-MEL-2 melanoma -6.5% | SN12C renal -0.0682% | UO-31 renal 0.7% | TK-10 renal 8.46% | ACHN renal 3.19% | MOLT-4 leukemia 3.71% | OVCAR-8 ovarian 3.4% | OVCAR-5 ovarian 8.45% | OVCAR-3 ovarian 4.14% | HS 578T breast 7.45%
inactive: EKVX NSCLC 12.4% | CAKI-1 renal 15.9% | A498 renal 17.7% | OVCAR-4 ovarian 12.8% | SK-OV-3 ovarian 10.9% | IGROV1 ovarian 11.3%

C/C(=C\c1ccc(Cl)c(Cl)c1)[N+](=O)[O-]
-10.7% (active) and 91.3% (inactive): RPMI-8226 leukemia
-43.4% (active) and 101% (inactive): SN12C renal
-70.7% (active) and 105% (inactive): ACHN renal
8.59% (active) and 85.4% (inactive): CCRF-CEM leukemia
-84.4% (active) and 97.6% (inactive): UO-31 renal
inactive: SK-MEL-2 melanoma 18.1% and 95.5% | EKVX NSCLC 94.6% | CAKI-1 renal 121% | A498 renal 103% and 79.2% | SR leukemia 12.3% and 88.6% | OVCAR-8 ovarian 11.9% and 90.8% | OVCAR-5 ovarian 108% and 104% | SK-OV-3 ovarian 108% and 96.6% | HS 578T breast 82.8% and 103%
4.34% (active) and 79.2% (inactive): MOLT-4 leukemia
-42.5% (active) and 114% (inactive): OVCAR-4 ovarian
-55.8% (active) and 111% (inactive): IGROV1 ovarian

CC[C@@]1(O)C[C@H](OC2CC(N(C)C)C(O)C(C)O2)c2c(cc3c(c2O)C(=O)c2c(O)ccc(O)c2C3=O)[C@H]1C(=O)OC (some centres not stated)
active: SK-MEL-2 melanoma -57.1% | EKVX NSCLC -47.8% | SN12C renal -42.7% | UO-31 renal -64.7% | TK-10 renal -50.4% | ACHN renal -88.4% | CAKI-1 renal -71.8% | HL-60(TB) leukemia -68.9% | CCRF-CEM leukemia -30.1% | MOLT-4 leukemia -19.5% | RPMI-8226 leukemia -32.6% | OVCAR-5 ovarian -87% | OVCAR-4 ovarian -44.2% | SK-OV-3 ovarian -68.9% | IGROV1 ovarian -68.3% | OVCAR-3 ovarian -41.6%

CC/C(=C/c1ccc(OC)cc1OC)[N+](=O)[O-]
inactive: SK-MEL-2 melanoma 34.4% | EKVX NSCLC 79.9% | SN12C renal 15.9% | UO-31 renal 28.1% | CAKI-1 renal 49.2% | A498 renal 76.8% | OVCAR-8 ovarian 18.4% | OVCAR-5 ovarian 35.9% | OVCAR-4 ovarian 93.7% | SK-OV-3 ovarian 124% | IGROV1 ovarian 39.6% | OVCAR-3 ovarian 58.7% | HS 578T breast 77.6%
active: ACHN renal -43.1% | MOLT-4 leukemia 6.34% | SR leukemia 2.47% | RPMI-8226 leukemia -7.24%

C/C1=C\[C@H](C)C[C@H](C)OC(=O)C[C@H](c2ccc(O)cc2)NC(=O)[C@@H](Cc2c(Br)[nH]c3ccccc23)N(C)C(=O)[C@H](C)NC(=O)[C@@H](C)C1
inactive: SN12C renal 14.2%
active: SK-MEL-2 melanoma -67.3% | EKVX NSCLC -23.6% | UO-31 renal -92.1% | TK-10 renal -81.7% | ACHN renal -18.7% | CAKI-1 renal -43.2% | A498 renal -78.8% | MOLT-4 leukemia 2.89% | RPMI-8226 leukemia -56.9% | OVCAR-5 ovarian -35.1% | OVCAR-4 ovarian -54.6% | SK-OV-3 ovarian -20.9% | IGROV1 ovarian -79.1% | HS 578T breast -40.4%

COc1ccccc1/C=C/[N+](=O)[O-]
active: SR leukemia -11.9%
inactive: SK-MEL-2 melanoma 104% | EKVX NSCLC 72.6% | SN12C renal 83.2% | UO-31 renal 62% | ACHN renal 55.5% | CAKI-1 renal 70.9% | A498 renal 109% | MOLT-4 leukemia 53.3% | OVCAR-8 ovarian 63.3% | OVCAR-5 ovarian 85.6% | SK-OV-3 ovarian 113% | IGROV1 ovarian 53% | OVCAR-3 ovarian 49.9% | HS 578T breast 79%

CC(=O)c1ccccc1O
inactive: HL-60(TB) leukemia 85.9% and 82.5% and 101%

S=C=NCCc1ccccc1
active: HL-60(TB) leukemia 9.55% | SR leukemia 6.81% | RPMI-8226 leukemia -18.9%
inactive: SK-MEL-2 melanoma 104% | EKVX NSCLC 127% | SN12C renal 68.4% | UO-31 renal 51.3% | ACHN renal 72% | CAKI-1 renal 69.4% | MOLT-4 leukemia 53.4% | OVCAR-5 ovarian 33.2% | OVCAR-4 ovarian 69.5% | SK-OV-3 ovarian 122% | IGROV1 ovarian 44.1% | OVCAR-3 ovarian 72%

O=C(CBr)Nc1ccc(Cl)cc1
inactive: SK-MEL-2 melanoma 103% | SN12C renal 85.5% | UO-31 renal 90.1% | ACHN renal 64% | CAKI-1 renal 22% | A498 renal 104% | MOLT-4 leukemia 20.7% | RPMI-8226 leukemia 73.4% | OVCAR-8 ovarian 96.6% | OVCAR-5 ovarian 66.6% | OVCAR-4 ovarian 89.2% | SK-OV-3 ovarian 108% | OVCAR-3 ovarian 68.9% | HS 578T breast 115%

Oc1c(Cl)cc(Cl)c2ccccc12.[Cu+2]
inactive: SK-MEL-2 melanoma 86.1% | SN12C renal 99% | UO-31 renal 49% | ACHN renal 91.9% | CAKI-1 renal 96.4% | A498 renal 106% | HL-60(TB) leukemia 92% | MOLT-4 leukemia 70.7% | OVCAR-8 ovarian 83% | OVCAR-5 ovarian 127% | OVCAR-4 ovarian 55.8% | SK-OV-3 ovarian 87.2% | IGROV1 ovarian 74.8% | OVCAR-3 ovarian 79.7% | HS 578T breast 88.9%

Cc1cc(C)c(C[N+](C)(C)C)c(C)c1C
active: SK-MEL-2 melanoma -19.5% | SN12C renal 0.359% | UO-31 renal 4.54% | ACHN renal 6.7% | CAKI-1 renal 5.45% | A498 renal 8.63% | MOLT-4 leukemia 3.91% | SR leukemia 7.44% | RPMI-8226 leukemia -18.4% | OVCAR-8 ovarian 6.43% | OVCAR-4 ovarian 8.09% | SK-OV-3 ovarian 7.37% | IGROV1 ovarian 7.5% | HS 578T breast 0.977%
inactive: OVCAR-5 ovarian 10.1% | OVCAR-3 ovarian 11.4%
